Source: PubChem BioAssay
An excerpt weighted towards active compounds, which were near 21% of everything screened.
Sm TGR inh – qHTS Assay for the Inhibitors of Schistosoma Mansoni Peroxiredoxins | 360,000 tested, 3% active | purified TGR, DTNB reduction, TNB absorbance 405 nm | Schistosoma mansoni thioredoxin glutathione reductase (TGR), Q962Y6 | Potency, µM (titrated, usually from 114 µM), for the others: top-dose activity change, negative = inhibition, actives largely listed as inhibitors | AID 485364, 2010; further: potency means the concentration at half of the fitted maximal effect; on the % scale 0 is the no-effect control and ±100 the full control effect; nearly all actives have a fitted effect of over 60% in size
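TGR 20 nM + NADPH 100 uM (dispensed conc.), cpd preinc 15 min RT; start with NADPH (500 uM addition) then DTNB (15 mM addition). Kinetic TNB absorbance, 405 nm filter. Four-parameter Hill fit across titration.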
NS1 function inh – qHTS Assay for Inhibitors of Influenza NS1 Protein Function | Potency, µM (series often up to 46.1 µM), inactives show at the top dose activity, positive = more growth | 270,000 tested, 0.4% active; calls by dose curve; further: potency means the concentration at half of the fitted maximal effect; actives are rising curves; nearly all actives have a fitted effect of over 50% in size
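OD600 was taken as the measure of yeast growth restored by compound in an NS1-expressing S. cerevisiae strain. Cells had been washed out of glucose medium and diluted 1:100 into galactose -URA medium, pH 6.0.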
Shiga toxin inh – A qHTS for Small Molecule Inhibitors of Shiga Toxin. Vero cells, Shiga toxin protein synthesis inhibition reporter. inhibition, % at 38.7 µM. 290,000 tested, 9.2% active; in the data active means inhibition mostly above about 28%, no sharp cut-off; inactive means mostly below about 43%; further: 0% is about no effect
Pf growth 96h – Primary qHTS for delayed death inhibitors of the malarial parasite plastid, 96 hour incubation | P. falciparum luciferase reporter growth, 96 h | Potency, µM (doses to about 28.7 µM), without a hit: at the top dose activity change, negative = inhibition, usual class: inhibitors | 320,000 tested, 6.9% active | AID 504834, 2011; further: potency means the concentration at half of the fitted maximal effect; on the % scale 0 is the no-effect control and ±100 the full control effect
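Luminescence readout: decreased luciferase signal marks inhibited growth of reporter-expressing P. falciparum in infected red cells (2% hematocrit, 0.05% parasitemia final), exposed to compound two generations (96 h, 37 C, 5% CO2).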
Cycloheximide cs – Cycloheximide Counterscreen for Small Molecule Inhibitors of Shiga Toxin; cell reporter, cycloheximide protein synthesis inhibition counterscreen; max response, %; 300,000 tested, 12% active; in the data active means max response mostly above about 13%, no sharp cut-off; inactive means mostly below about 14%; further: read at 38.3 µM for the half of the compounds with a filed dose; 0% is about no effect
Pf growth 48h – Primary qHTS for delayed death inhibitors of the malarial parasite plastid, 48 hour incubation; P. falciparum luciferase growth in erythrocytes, 48 h; Potency, µM (titrated, usually from 28.7 µM), without a hit: at the top dose activity change, negative = inhibition, usual class: inhibitors; 310,000 tested, 5.9% active; AID 504832, 2011; further: potency means the concentration at half of the fitted maximal effect; on the % scale 0 is the no-effect control and ±100 the full control effect
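Read-out is firefly luciferase luminescence from an integrated reporter in P. falciparum, so falling signal marks reduced parasite growth. Infected erythrocytes were at 2% hematocrit and 0.1% parasitemia (final) in Albumax-supplemented RPMI 1640.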
Active calls of the source: *; [ ] = dose if it differs, or a comment. Unless noted, the call rests on the fitted dose curve; in most records, active means well fitted curve in the direction sought with a large enough effect; inconclusive means small, poorly fitted or top-dose-only effect, or another doubt; inactive means no such curve, though single readings can be large; an effect the other way counts as inactive or inconclusive.

COc1ccc(C2C(C(=O)c3ccccc3)=C(C)Nc3nc4ccccc4n32)cc1OC (configuration not stated) was read as Sm TGR inh -3.6%, NS1 function inh 8.7%, Shiga toxin inh 35.5, Pf growth 96h 3.29µM*, Cycloheximide cs 6.5 and Pf growth 48h -21.0%.
Screening CCOC(=O)c1ccccc1NC(=O)Cn1c(-c2nonc2N)nc2ccccc21 returned Sm TGR inh 3.0%, NS1 function inh -16.7%, Shiga toxin inh -19.1, Pf growth 96h 0.0%, Cycloheximide cs 0.4 and Pf growth 48h 3.1%.
`CCn1c(SCC(=O)Nc2ccccc2-c2ccccc2)nnc1-c1ccoc1C` gave Sm TGR inh -34.8%, NS1 function inh -11.2%, Shiga toxin inh 12.6, Pf growth 96h 11.7µM*, Cycloheximide cs 8.9 and Pf growth 48h inconclusive.
For O=C(N/N=C/c1cc([N+](=O)[O-])ccc1O)c1ccc2c(c1)OCCO2 the results were Sm TGR inh 4.8%, NS1 function inh 3.5%, Shiga toxin inh 16.5, Pf growth 96h 98.6%, Cycloheximide cs 17.6* and Pf growth 48h -90.8%.
For C=CCN(c1ccccc1Cl)S(=O)(=O)c1cccc(C(=O)NCCc2ccc(OC)cc2)c1 the results were Sm TGR inh -5.5%, NS1 function inh 20.7%, Shiga toxin inh 26.2, Pf growth 96h inconclusive, Cycloheximide cs 4.7 and Pf growth 48h inconclusive.
Screening CCOC(=O)c1csc(N/N=C2\CCc3ccccc32)n1 returned Sm TGR inh -35.0%, NS1 function inh 0.5%, Shiga toxin inh 38.2*, Pf growth 96h 13.1µM* and Cycloheximide cs 31.1*.
`Cc1ccc(N2C(=O)c3ccccc3C2=O)cc1C` gave Sm TGR inh 2.0%, NS1 function inh 2.5%, Shiga toxin inh 25.7, Pf growth 96h inconclusive, Cycloheximide cs 13.2 and Pf growth 48h 6.3%.
Cc1c(CC(=O)NCC(=O)O)c(=O)oc2cc3c(cc12)CCC(C)(C)O3 was read as Sm TGR inh -6.1%, NS1 function inh 3.6%, Shiga toxin inh 5.7, Pf growth 96h 0.0%, Cycloheximide cs 1.1 and Pf growth 48h -6.1%.
`CCCOc1ccc(-c2cn3ccccc3n2)cc1` gave Sm TGR inh -0.1%, Shiga toxin inh 17.8, Pf growth 96h inconclusive, Cycloheximide cs 3.0 and Pf growth 48h 448.1%.
`c1ccc(-c2noc(-c3ccc4ccccc4c3)n2)nc1` gave Sm TGR inh -3.1%, NS1 function inh -2.2%, Shiga toxin inh -14.7, Cycloheximide cs -3.9 and Pf growth 48h -95.4%.
Screening O=C(CCC(=O)Nc1cccc([N+](=O)[O-])c1)N/N=C/c1cccs1 returned Sm TGR inh 3.7%, NS1 function inh 9.5%, Shiga toxin inh 12.8, Pf growth 96h inconclusive, Cycloheximide cs 19.4 and Pf growth 48h 10.0%.
Screening CCCCSc1nnc2n(CCc3ccccc3)c(=O)c3c4c(sc3n12)COC(C)(C)C4 returned Sm TGR inh 0.8%, NS1 function inh -4.5%, Shiga toxin inh -2.3, Pf growth 96h 1.65µM*, Cycloheximide cs -3.6 and Pf growth 48h -6.5%.
For CCN(CC)S(=O)(=O)c1cccc(-c2csc(C)n2)c1 the results were Sm TGR inh 5.9%, NS1 function inh -5.1%, Shiga toxin inh 8.2, Pf growth 96h -11.1%, Cycloheximide cs -2.5 and Pf growth 48h inconclusive.
Screening NS(=O)(=O)c1ccc(C(=O)Nc2ccc(-c3nc4cccnc4s3)cc2)cc1 returned Sm TGR inh -3.1%, NS1 function inh 3.8%, Shiga toxin inh 69.7*, Pf growth 96h 15.9%, Cycloheximide cs 48.2* and Pf growth 48h 40.9%.
For Brc1ccc(-c2cn3ccccc3n2)s1 the results were Sm TGR inh -19.2%, NS1 function inh -102.6%, Shiga toxin inh 70.4*, Pf growth 96h 268.8% and Cycloheximide cs 31.5*.
Screening COc1ccc(NC(=O)c2ccc(N3C(=O)C4CC=C(C)CC4C3=O)cc2)c(OC)c1 (configuration not stated) returned Sm TGR inh -23.7%, NS1 function inh -6.3%, Shiga toxin inh -15.5, Pf growth 96h -0.7%, Cycloheximide cs -2.1 and Pf growth 48h -1.5%[0.00184 µM].
Screening O=C(Nc1ccc2c(c1)OCCO2)c1ccc(Br)cc1 returned Sm TGR inh 1.8%, NS1 function inh 2.8%, Shiga toxin inh 48.0, Pf growth 96h 16.8%, Cycloheximide cs 32.6* and Pf growth 48h 20.4%.
CCC(=O)Nc1cccc(NC(=S)NC(=O)c2cc3ccccc3o2)c1 was read as Sm TGR inh -1.6%, Shiga toxin inh 71.5*, Pf growth 96h 40.9%, Cycloheximide cs 35.4* and Pf growth 48h 357.2%.
`CC(C)(CSc1ncccn1)NS(=O)(=O)c1ccccc1` gave Sm TGR inh 0.0%, NS1 function inh -0.2%, Shiga toxin inh -11.8, Pf growth 96h 10.0%, Cycloheximide cs -2.7 and Pf growth 48h -4.5%.
For CCc1ccc(NC(=O)c2noc(C(C)C)c2[N+](=O)[O-])cc1 the results were Sm TGR inh inconclusive, Shiga toxin inh 150.6*, Pf growth 96h 14.2%, Cycloheximide cs 47.6* and Pf growth 48h inconclusive.
For Cc1ccc2cc(CN(C(=O)c3cccc(Cl)c3)c3ccccc3)c(=O)[nH]c2c1 the results were Sm TGR inh -1.0%.
For COCC(=O)N(Cc1cc2ccc(C)cc2[nH]c1=O)c1ccc(OC)cc1 the results were Sm TGR inh 4.4%, NS1 function inh 4.6%, Shiga toxin inh -6.6, Pf growth 96h 2.4%, Cycloheximide cs -5.3 and Pf growth 48h -3.3%.
CN1CCN(C(=O)/C(=C/c2cn(S(=O)(=O)N(C)C)c3ccccc23)NC(=O)c2ccccc2F)CC1 was read as Sm TGR inh -13.2%, NS1 function inh 1.7%, Shiga toxin inh -1.2, Pf growth 96h inconclusive, Cycloheximide cs -2.4 and Pf growth 48h inconclusive.
For CCc1ccc2nc(NC(=O)Cn3cnc4ccccc4c3=O)sc2c1 the results were NS1 function inh 5.5%, Shiga toxin inh 52.7*, Pf growth 96h 42.4%, Cycloheximide cs 29.2* and Pf growth 48h 62.1%.
For C=CCN(c1ccccc1OC)S(=O)(=O)c1ccc(Cl)c(C(=O)Nc2ccc(N3CCOCC3)cc2)c1 the results were Sm TGR inh -12.4%, Shiga toxin inh 12.4, Pf growth 96h 4.15µM*, Cycloheximide cs 11.2 and Pf growth 48h 5.86µM*.
For CCCCCCc1cc2cc(C(=O)OCC)c(=O)oc2cc1O the results were Sm TGR inh 3.4%, NS1 function inh -4.0%, Shiga toxin inh -10.4, Pf growth 96h 1.47µM*, Cycloheximide cs 0.7 and Pf growth 48h 1.65µM*.
`CCOc1ccc(-n2c(SCC(=O)Nc3ccc(F)cc3)nc3c([nH]c4ccccc43)c2=O)cc1` gave Sm TGR inh -3.5%.
